# The list is not random: actives were taken first. Their share in the collection is about 9%.
# ALDH1A1 inh: qHTS Assay for Inhibitors of Aldehyde Dehydrogenase 1 (ALDH1A1). AID 1030, 2008. Potency, µM (titrated, usually from 75.3 µM), most hits filed as inhibitors. Purified ALDH1A1, NADH fluorescence, propionaldehyde substrate. 220,000 tested, 7.3% active. Aldehyde dehydrogenase 1A1 (Homo sapiens), P00352; active means well fitted inhibition curve with a large enough effect, not every such curve was filed as active; inconclusive means small, poorly fitted or top-dose-only effect, or another doubt; inactive means no such curve, though single readings can be large or run the other way
# Luc counter: Counterscreen for Luciferase (Kinase-Glo TM) Inhibition. Kinase-Glo luciferase, ATP luminescence, 8 min. 200,000 tested, 0.28% active. AID 1379, 2008. Potency, µM (doses to about 38.3 µM), actives largely listed as inhibitors. Luciferin 4-monooxygenase (Photuris pensylvanica), Q27757; further: nearly all actives have a fitted effect of over 60% in size
#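 Luminescence was the read-out, taken after 8-minute incubation at ambient temperature. Luciferase turned over luciferin with 10 uM ATP in imidazole pH 7.2 buffer containing KCl, MgCl2, Tween 20 and BSA.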
# Lamin A splicing: qHTS Assay for Modulators of Lamin A Splicing. HeLa LMNA splicing GFP/RFP minigene ratio, 48 h. 200,000 tested, 0.01% active. Potency, µM (series often up to 46.1 µM), hits mostly inhibitors. AID 1487, 2009; active means well fitted inhibition curve with a large enough effect in the signal ratio, with a control signal flat, not every such curve was filed as active; inconclusive means small, poorly fitted or top-dose-only effect, or effect the other way, or a change in a side signal; the % refers to the signal ratio
#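 Read-out is the ratio of GFP to DsRed2 object intensity, acquired by 488 nm laser-scanning cytometry on HeLa lamin A-EGFP minigene reporter cells. Compound incubation 48 hrs at 37 °C in Opti-MEM with 2% FBS; DMSO 0.5% final.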
# IMPase Li cell: qHTS Assay for Identifying the Cell-Membrane Permeable IMPase Inhibitors: Potentiation with Lithium; 210,000 tested, 0.35% active; Potency, µM (top dose mostly 59.4 µM), hits mostly inhibitors; AID 1457, 2008; CHO-M1 cells, IP1 TR-FRET (IP-One), carbachol + lithium;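 further: IP1 builds up when IMPase is blocked and the TR-FRET signal falls; nearly all actives have a fitted effect of over 50% in size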
#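 CHO cells stably expressing M1 receptor (2000/well) were cultured 16–30 h, then exposed to compounds with a small lithium addition for 30 min at 37C. IP1 was measured by TR-FRET competition; AC50 from Hill fits.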
# HPGD block: qHTS Assay for Inhibitors of HPGD (15-Hydroxyprostaglandin Dehydrogenase); 15-hydroxyprostaglandin dehydrogenase [NAD(+)] (Homo sapiens), P15428; AID 894, 2007; purified HPGD, NADH fluorescence kinetic, PGE2 substrate; Potency, µM, actives largely listed as inhibitors; 150,000 tested, 4.3% active; active means well fitted inhibition curve with a large enough effect, not every such curve was filed as active; inconclusive means small, poorly fitted or top-dose-only effect, or another doubt; inactive means no such curve, though single readings can be large or run the other way
# Target sequence (P15428 whole entry, looked up): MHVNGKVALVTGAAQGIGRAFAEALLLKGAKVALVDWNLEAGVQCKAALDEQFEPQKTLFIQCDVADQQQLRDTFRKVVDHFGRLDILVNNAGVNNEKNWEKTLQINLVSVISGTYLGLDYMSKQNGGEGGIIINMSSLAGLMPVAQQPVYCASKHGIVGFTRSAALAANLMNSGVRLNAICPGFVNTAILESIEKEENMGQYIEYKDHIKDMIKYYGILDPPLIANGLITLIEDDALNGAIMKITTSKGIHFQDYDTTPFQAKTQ
#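 20 nM HPGD preincubated 15 min at room temperature with compound in 50 mM Tris-HCl pH 8, 0.01% Tween 20. Started with 1 mM NAD+ and 30 uM prostaglandin E2; NADH fluorescence (360/450 nm) read 5 times over 30-s intervals, last minus first.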
# Hits are given with their value; n = inactive; u = inconclusive; x = no result shown; [ ] = dose if it differs, or a comment. Unless noted, the call rests on the fitted dose curve; in most records, active means well fitted curve in the direction sought with a large enough effect; inconclusive means small, poorly fitted or top-dose-only effect, or another doubt; inactive means no such curve, though single readings can be large; an effect the other way counts as inactive or inconclusive.
SMILES,ALDH1A1 inh,Luc counter,Lamin A splicing,IMPase Li cell,HPGD block
Cc1ccc(NC(=O)/C=C/c2ccco2)cc1F,x,x,n,x,x
COc1ccc(N(C(=O)c2ccco2)C(C(=O)NC2CCCC2)c2ccc(N(C)C)cc2)cc1 (stereo not drawn),2.5µM,n,n,n,n
CCN1C(=O)CC(NCc2ccc3c(c2)OCO3)C1=O (stereo not drawn),n,n,n,n,n
CCC(CC)C(=O)Nc1nnc(SCC(=O)N2CCN(c3ccccc3OC)CC2)s1,12.6µM,n,n,n,n
COC(=O)c1ccc(CN(Cc2ccc(OC)c(OC)c2)S(=O)(=O)c2cc(C(=O)Nc3cccc(C)c3)ccc2F)cc1,x,x,n,x,x
Cc1nnc2n(c1=O)N=C(c1ccc(Cl)cc1)CS2,u,n,n,n,n
CC(C)C1N=C2c3ccccc3N=C(SCC(=O)NCc3ccc(F)cc3)N2C1=O (stereo not drawn),x,x,n,x,x
CCn1c(C(=O)N2CCc3ccccc3C2)cc2sccc21,n,n,n,n,3.16µM
Cc1ccccc1CN1CCN(CC(=O)NCc2ccc3c(c2)OCO3)C1=O,12.6µM,n,u,n,n
COc1ccc(OC)c(S(=O)(=O)NCc2cccn2Cc2cccc(C)c2)c1,x,x,n,x,x
O=C(CSc1ccccc1)Nc1nnc(COc2ccc(Cl)cc2)s1,3.2µM,n,n,n,3.5µM
CC(=O)c1ccc(N2CCN(C(=O)C3CCN(S(=O)(=O)c4cn(C)cn4)CC3)CC2)cc1,x,x,n,x,x
CC1(C)NC(C)(C)c2nonc2/C1=N\O,12.6µM,n,n,n,n
COc1ccc(NC(=O)c2ccc(Cc3ccc(C)cc3)o2)cc1,25µM,n,u,n,u
Cn1nnnc1SCc1ccc(C(=O)Nc2ccccc2F)cc1,u,n,n,n,15.8µM
CCOc1ccc2nc(SCC(=O)c3ccc(C)s3)sc2c1,u,n,n,n,14µM
CCCCNC(=O)/C(=C\c1ccc([N+](=O)[O-])o1)NC(=O)c1ccccc1,n,n,x,n,x
COc1ccccc1N1C(=O)CC(Sc2n[nH]c(-c3cccc(C)c3)n2)C1=O (stereo not drawn),2µM,n,n,n,u
N#CC1=C(N)SC(N)=C(C#N)C1c1cccc(O)c1,25µM,n,n,u,u
CNC(=S)NNC(=O)CSCc1c(Cl)cccc1Cl,n,x,x,x,x
CN(C)Cc1cc(C(F)(F)F)ccc1C(O)(c1ccccc1)c1ccccc1,n[13.5 µM],n[7.66 µM],x,n,n
CCOc1ccccc1C(=O)NC1CCN(Cc2nnnn2C2CCCC2)CC1,28.2µM,n,n,n,n
O=C(Cc1ccc2c(c1)CCCC2)Nc1ccccc1Br,n,n,n,n,25µM
O=C(c1noc2c1CCCCC2)N1CCN(c2ccc(Cl)cc2)CC1,x,x,n,x,x
O=C(Cn1nnc(-c2ccccc2F)n1)Nc1ccc(S(=O)(=O)NC2CCCC2)cc1,n,n,n,n,7.08µM
SMILES,ALDH1A1 inh,Luc counter,Lamin A splicing,IMPase Li cell,HPGD block
COc1ccc(-c2noc(CSc3nc(N)c(-c4ccccc4)c(=O)[nH]3)n2)cc1OC,u,n,n,n,16µM
Cc1ccc(/C=C/C(=O)N2CCc3ccccc32)o1,u,n,n,n,u
CC(O)C(NC=C1C(=O)OC(C)(C)OC1=O)C(=O)O (stereo not drawn),n,x,x,n,x
O=C(NC1CCCCC1)C(=S)NCCc1ccccc1,18µM,n,n,n,x
COC(=O)c1c(NC(=O)C2CC=CCC2C(=O)O)sc(C(N)=O)c1C (stereo not drawn),u,n,n,n,n
CC(C(=O)OCC(=O)c1ccc([N+](=O)[O-])cc1)N1C(=O)C2C3CCC(C3)C2C1=O (stereo not drawn),3.2µM,n,x,n,x
CC1(C)CC(=O)C(C=NCCCO)=C(O)C1,n,n,n,n,n
Cc1ccc(C(=O)/C=C/C(=O)O)cc1,0.447µM,n,u,n,u
COc1cccc(/C=C/C(=O)c2cccc([N+](=O)[O-])c2)c1,u,n,u,n,x
CCC(C(=O)Nc1sc(C(N)=O)c(C)c1C(=O)OC)c1ccccc1 (stereo not drawn),13µM,n,x,n,x
Cn1c(-c2ccco2)n[nH]c1=S,n,n,x,n,x
COc1ccc(-c2csc(Nc3ccccc3)[n+]2Cc2ccccc2)cc1,u,n,n,n,x
CC1(C)CC(=O)C2=C(C1)NC(SCC(=O)Nc1ccccc1)=C(C#N)C2c1ccco1 (stereo not drawn),12.6µM,n,u,n,n
COc1cccc(=O)c2c(C)n(CC(=O)c3ccccc3)c(C)c12,u,n,n,n,x
CCc1ccc(-n2c(C)n[nH]c2=S)cc1,n,n,n,n,x
S=C(Nc1ccc2c(c1)OCO2)NC1CCN(Cc2ccccc2)CC1,13µM,n,n,n,n
COc1cc(NC(=S)NC(=O)c2ccccc2F)ccc1NC(=O)c1cccs1,u,n,x,n,x
Cc1noc2ncnc(N3CCCCC3)c12,32µM,n,x,n,x
CCCCC(=O)NC(=S)Nc1cccc(NC(=O)c2ccccc2)c1,u,n,x,n,x
O=[N+]([O-])c1cc(/C=N\O)ccc1Oc1ccc(F)cc1,n,n,x,n,x
CC(C)=CCn1cnc2c1C(NOCc1ccccc1)=NCN2,n,n,x,n,n
CCn1c(SCC(=O)N/N=C(\C)c2ccncc2)nnc1-c1ccc(C)cc1,20µM,x,x,x,x
O=[N+]([O-])c1ccc(Sc2nnnn2-c2ccccc2)nc1,22µM,n,x,n,x
O=C(c1csc2ccccc12)N1CCCCCC1,n,n,u,n,0.013µM
COc1ccc(C(=O)NCCn2cc(SCC(=O)NCc3ccco3)c3ccccc32)cc1,25µM,n,u,n,n
CCCN(C(=O)CSc1nnc(-c2ccoc2C)n1N)C1CCS(=O)(=O)C1 (stereo not drawn),20µM,n,n,n,n
CCN=C1S/C(=C\c2ccc(-c3cccc(C(=O)O)c3)o2)C(=O)N1CC,u,n,x,n,x

# Bioassay records (PubChem BioAssay)
